IL-1B inflam inh – blocks inflammasome-driven IL-1 beta release; activity change, % at 57.5 µM; AID 743279; THP-1 LPS/ATP IL-1B secretion, AlphaLISA, 16 h; hits give low values; 360,000 tested, 4.7% active; in the data active = activity change below about -50%; inconclusive = mostly about -30% to -49%
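Secreted IL-1B measured by AlphaLISA bead assay after 16 h compound exposure of THP-1 cells; compounds (final up to 57.5 uM) added 1 h before LPS (250 ng/mL) and ATP (1.25 mM) stimulation; lower signal means less secretion.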
HT1080-NT tox – kills 2HG-producing HT-1080-NT fibrosarcoma cells; AID 686970; 360,000 tested, 1.6% active; Potency, µM (highest dose often 46.1 µM), without a hit: at the highest dose activity, negative = less viability, usual class: cytotoxic; HT-1080-NT fibrosarcoma viability, CellTiter-Glo ATP luminescence, 48 h;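 also: NT is the 2HG producing partner of a matched IDH1 knockdown line; potency is read from the fitted curve at half-maximal effect; 0% = DMSO-treated cells and -100% = media-only wells without cells; nearly all actives have a fitted effect of over 55% in size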
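Luminescent CellTiter-Glo readout after 48 hours of compound exposure at 37 degrees C defined viability of HT-1080-NT cells. Activity was normalized to DMSO wells and cell-free media wells; concentration-response curves were fitted and assigned curve classes.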
HT1080 IDH1KD tx – toxicity to HT-1080 IDH1 knockdown cells (counter line); HT-1080 IDH1 knockdown viability, ATP luminescence, 48 h; Potency, µM (top dose mostly 46.1 µM), without a hit: at the top dose activity, negative = toxicity, actives largely listed as cytotoxic; 360,000 tested, 2% active; AID 686971;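 also: potency is read from the fitted curve at half-maximal effect; 0% = DMSO wells and -100% = cell-free medium wells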
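% activity derives from luminescence (CellTiter-Glo), normalised to DMSO and no-cell wells. HT-1080-IDH1KD cells, 750/well, had 48 h compound exposure at 37 °C.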
DT40 TDP1 CPT – DT40-hTDP1 cell growth loss with CPT | chicken DT40 Tdp1-/-;hTDP1 cells + 20 nM CPT, ATP luminescence, 48 h | Potency, µM (highest dose often 46.2 µM), inactives show at the highest dose activity change, negative = growth inhibition, actives largely listed as inhibitors | 420,000 tested, 12% active; also: potency is read from the fitted curve at half-maximal effect; nearly all actives have a fitted effect of over 55% in size
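Chicken DT40 Tdp1-/- cells stably complemented with human TDP1 were seeded at 400 cells/well in medium containing 20 nM camptothecin, exposed to pin-transferred compounds, and grown at 37 °C for at least 48 hr. Viability was read as ATP luminescence.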
DT40 TDP1 no CPT – qHTS for Inhibitors of human tyrosyl-DNA phosphodiesterase 1 (TDP1): qHTS in cells in absence of CPT; DT40 Tdp1-/- hTDP1 cells, no CPT, ATP luminescence, 48 h; Potency, µM (top dose mostly 46.2 µM), for inactives: at the top dose activity change, negative = growth inhibition, hits mostly inhibitors; 420,000 tested, 15% active; AID 686978, 2013; also: potency is read from the fitted curve at half-maximal effect; nearly all actives have a fitted effect of over 55% in size
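Cells were dispensed at 400 per well, compounds added by pin tool, plates incubated ≥48 hr at 37 °C, then CellTiter-Glo added for 30 min at room temperature before luminescence reading. Line: DT40 Tdp1-/- complemented with hTDP1; camptothecin omitted.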
* = called active by the depositor; ? = inconclusive; nt = not tested or not shown; [ ] = another dose, or the depositor's remark. Compounds with a hit are over-represented: about 19% of the library has one in this group of screens. Unless noted, calls follow the shape of the dose curve; as a rule, active = well fitted curve in the direction sought with a large enough effect; inconclusive = small, poorly fitted or top-dose-only effect, or another doubt; inactive = no such curve, though single readings can be large; an effect the other way counts as inactive or inconclusive. Unless noted, % is scaled to controls: 0 for no effect and ±100 for the full control effect.

SMILES	IL-1B inflam inh	HT1080-NT tox	HT1080 IDH1KD tx	DT40 TDP1 CPT	DT40 TDP1 no CPT
CCOC(=O)c1cc(NC(=O)NC2CCCCC2)c(C)nc1C	16	29%	24%	-13%	-21%
COC(=O)c1ccc(NC(=O)c2nc(-c3ccc(Cl)cc3)n3c2CCCCC3)cc1	nt	nt	nt	0.73µM*	0.82µM*
CCOc1ccc(Nc2ncnc3ccc([N+](=O)[O-])cc23)cc1	-6	-22%	-25%	?	6.5µM*
O=c1c(Cl)c(N2CCOCC2)cnn1-c1nc2ccccc2[nH]1	12	-10%	-10%	-19%	0%
O=C(NCCSCc1c(F)cccc1Cl)C1CCN(S(=O)(=O)Cc2ccccc2)CC1	nt	nt	nt	-25%	-17%
Cc1cccc(N2CCN(C(c3cccs3)c3nnnn3C(C)(C)C)CC2)c1C (centres undefined)	-3	11%	-26%	18µM*	22µM*
CCCn1c(/C=C/c2ccccc2)nc2ccccc21	-21	10µM*	10µM*	?	23µM*
CC(C)c1ccc(NC(=O)c2cc(S(=O)(=O)NC3CCCCC3)ccc2F)cc1	nt	nt	nt	16µM*	18µM*
C=C1CC2C(=O)N(Cc3cc(OC)ccc3OC)C(C(=O)OCC)(C(=O)OCC)C1N2C(=O)OC(C)(C)C (centres undefined)	0	2%	3%	21µM*	?
CCOc1ccc(NC(=O)CN2C(=O)NC(C)(c3ccc4c(c3)OCCCO4)C2=O)cc1OCC (centres undefined)	1	7%	8%	-5%	-15%
COc1ccc(NC(=O)CSc2nc3n[nH]c(C)c3c(=N)n2-c2ccc(Cl)c(C)c2)cc1OC	-19	7%	16%	-16%	?
C/C(=N\O)c1sc(-c2ccccc2)nc1C	28	-1%	0%	3%	?
CCOC(=O)C1(Cc2ccc(OC)cc2)CCN(S(C)(=O)=O)CC1	19	-2%	6%	-12%	-6%
CCn1c(SCC(=O)N2CCCCC2C)nc2ccsc2c1=O (centres undefined)	4	5%	-21%	10µM*	?
c1ccc(-c2cn3c4c(sc3n2)CCCC4)cc1	-17	11µM*	?	?	?
CC(C)Cn1c(SCC(=O)NC2CC2)nc2ccccc21	16	-1%	-3%	-1%	?
COc1cccc(CNC(=O)CN(c2ccc(C)cc2)S(=O)(=O)N(C)C)c1OC	nt	nt	nt	-14%	-17%
CCC(C)C(NC(=O)c1ccccc1NC(=O)c1ccc(OC)cc1)C(=O)NCc1ccco1 (centres undefined)	0	-30%	?	-20%	-52%
CCOc1cccc(C2C=C(c3ccc4c(c3)OCO4)NC(c3ccc(F)cc3)N2)c1O (centres undefined)	nt	nt	nt	14µM*	13µM*
Cc1oc(-c2ccc(Cl)cc2)nc1CS(=O)CC(=O)NCc1ccccc1 (centres undefined)	-30	-6%	0%	-6%	19%
Cc1cccc(Oc2coc3cc(O)ccc3c2=O)c1	-24	1%	-3%	6%	15%
COc1ccc(S(=O)(=O)Nc2cc(OC)c(NC(=O)c3ccco3)cc2OC)cc1	29	-3%	1%	-18%	-29%
C=C(C)CNC(=S)NN=C1c2ccccc2-c2ccccc21	-22	0%	-24%	?	?
Cn1nnnc1SCC(=O)NC(=O)Cc1ccccc1	41	3%	2%	12µM*	6.5µM*
CCOc1ccc(CNS(=O)(=O)c2ccc(-c3coc(C)n3)cc2)cc1	nt	nt	nt	?	18µM*
SMILES	IL-1B inflam inh	HT1080-NT tox	HT1080 IDH1KD tx	DT40 TDP1 CPT	DT40 TDP1 no CPT
COc1cccc(CNCCc2c[nH]c3ccccc23)c1OCc1ccccc1	nt	21µM*	16µM*	7.3µM*	9.2µM*
O=C(COc1ccccc1Cl)NCCCNC(=O)c1cccnc1	7	26µM*	?	?	?
Cc1ccc(Cn2c(CN3CCC(C(=O)NCCc4ccccc4)CC3)cc3ccccc32)cc1	nt	nt	nt	23µM*	16µM*
CCc1nc2c(OCc3ccc(C#N)cc3)cccn2c1N(C)C(=O)c1ccc(C)cc1	-20	5%	2%	18µM*	18µM*
O=C(c1ccccc1Oc1nnnn1-c1ccccc1)N1CCOCC1	-2	2%	-4%	-5%	-6%
Nc1c(Cl)cc(C2=NCCn3nc4cc(C(F)(F)F)ccc4c32)cc1Cl	?	-17%	-18%	21µM*	21µM*
C=CCC[C@@H](Cc1ccc(F)cc1)C(=O)OC[C@@H](Cc1c[nH]c2ccccc12)NC(=O)[C@H](CC=C)CC(=O)N[C@H](CO)Cc1ccccc1	91	21µM*	?	?	?
O=C(CN(C(=O)CNC(=O)c1ccco1)c1ccc(F)cc1)NC1CCCC1	-4	15%	1%	1%	-4%
Cc1ccc(OCC(=O)NNC(=O)c2cc(S(=O)(=O)N(C)C)ccc2N2CCCC2)cc1	-20	2%	-1%	-7%	-12%
CC(C)(C)c1ccc(C(=O)N2CCC2(C)C(=O)Nc2cnc3ccccc3c2)cc1 (centres undefined)	-8	-2%	-19%	23µM*	26µM*
CCn1c(SCC(=O)Nc2ccccc2)nc2c(c1=O)SCC2	-3	-8%	-1%	-15%	-4%
Cc1cc(C)cc(OCC(=O)Nc2cccc(-c3nc4ncccc4o3)c2)c1	?	11%	11%	23µM*	21µM*
COc1ccc(NC(=O)Cn2nc(SC)c(S(=O)(=O)c3ccc(C)cc3)c2N)cc1OC	nt	nt	nt	-7%	-22%
COc1ccc(-c2cnc3c(NC(C)=O)cc(-c4cccc(C(=O)NCCN(C)C)c4)cn23)cc1OC	?	?	33µM*	?	12µM*
COc1ccc(-c2noc(CN(C(=O)c3c(-c4ccccc4Cl)noc3C)C(C)C)n2)cc1	-5	0%	-12%	16µM*	23µM*
CCc1cccc(NS(=O)(=O)c2ccc3c(c2)N(C)CCO3)c1	0	-16%	?	13µM*	?
COC(=O)[C@@]12C[C@@H](CC(=O)NCc3cccc(C(F)(F)F)c3)C(=O)N(Cc3cccc4ccccc34)C1=CCC(C)(C)C2	0	?	?	16µM*	16µM*

Screening results as filed in PubChem.
